Data from publication PMC7826789 (International Journal of Molecular Sciences, 2021).

Legend:
Settings in all cases: Compound Concentration (nM):1000
[1] = system: FLT3(K663Q)
[2] = system: FLT3(N841I)
[3] = system: FLT3(R834Q)
[4] = system: FLT3-autoinhibited
[5] = system: FLT3
[6] = system: FLT4
[7] = system: FRK
[8] = system: FYN
[9] = system: GAK
[10] = system: T1, GCN2(Kin.Dom.2,S808G)
T1 construct: gene EIF2AK4

[11] = system: GRK1
[12] = system: T2, GRK2
T2 construct: gene ADRBK1

[13] = system: T3, GRK3
T3 construct: gene ADRBK2

[14] = system: GRK4
[15] = system: GRK7
[16] = system: GSK3A
[17] = system: GSK3B
[18] = system: T4, HASPIN
T4 construct: gene GSG2

[19] = system: HCK
[20] = system: HIPK1
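Further: KINOMEscan scanMAX binding as percent activity remaining versus control; lower means stronger binding.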

CN(C)c1cc2c(Nc3ccc4c(cnn4Cc4ccccc4)c3)ncnc2cn1 [GW282974X] was tested, and the “Percent Control” value [1] was 79%, the “Percent Control” value [2] was 100% and the “Percent Control” value [3] was 95%. The “Percent Control” value [4] was 93%, the “Percent Control” value [5] was 73% and the “Percent Control” value [6] was 100%. The “Percent Control” value [7] was 100%, the “Percent Control” value [8] was 90% and the “Percent Control” value [9] was 76%. The “Percent Control” value [10] was 100%, the “Percent Control” value [11] was 78% and the “Percent Control” value [12] was 100%. For the same compound, the “Percent Control” value [13] was 86%, the “Percent Control” value [14] was 100% and the “Percent Control” value [15] was 97%. The “Percent Control” value [16] was 98%, the “Percent Control” value [17] was 100% and the “Percent Control” value [18] was 82%. For the same compound, the “Percent Control” value [19] was 57% and the “Percent Control” value [20] was 78%.
For CN1CCN(C(=O)c2ccc(NC(=O)Nc3ccc(N(C)c4ccnc(Nc5ccc(CS(C)(=O)=O)cc5)n4)cc3)cc2)CC1.Cl [GW830263A], the “Percent Control” value [1] was 0%, the “Percent Control” value [2] was 0% and the “Percent Control” value [3] was 0%. For the same compound, the “Percent Control” value [4] was 7.3%, the “Percent Control” value [5] was 1.5% and the “Percent Control” value [6] was 2%. For the same compound, the “Percent Control” value [7] was 80%, the “Percent Control” value [8] was 98% and the “Percent Control” value [9] was 18%. For the same compound, the “Percent Control” value [10] was 100%, the “Percent Control” value [11] was 100% and the “Percent Control” value [12] was 100%. The “Percent Control” value [13] was 97%, the “Percent Control” value [14] was 4.5% and the “Percent Control” value [15] was 100%. For the same compound, the “Percent Control” value [16] was 100%, the “Percent Control” value [17] was 95% and the “Percent Control” value [18] was 92%. For the same compound, the “Percent Control” value [19] was 100% and the “Percent Control” value [20] was 72%.
For NS(=O)(=O)c1ccc(N/N=C2\C(=O)Nc3ccc(-c4cnco4)cc32)cc1 [GW276655], the “Percent Control” value [1] was 79%, the “Percent Control” value [2] was 70% and the “Percent Control” value [3] was 42%. For the same compound, the “Percent Control” value [4] was 61%, the “Percent Control” value [5] was 100% and the “Percent Control” value [6] was 67%. The “Percent Control” value [7] was 81%, the “Percent Control” value [8] was 81% and the “Percent Control” value [9] was 70%. The “Percent Control” value [10] was 89%, the “Percent Control” value [11] was 87% and the “Percent Control” value [12] was 94%. The “Percent Control” value [13] was 100%, the “Percent Control” value [14] was 39% and the “Percent Control” value [15] was 81%. The “Percent Control” value [16] was 15%, the “Percent Control” value [17] was 80% and the “Percent Control” value [18] was 0.3%. The “Percent Control” value [19] was 95% and the “Percent Control” value [20] was 35%.
With COc1cc2ncnc(Nc3ccc4c(cnn4Cc4ccccc4)c3)c2cc1OC.Cl [GW282449A] the “Percent Control” value [1] was 49%, the “Percent Control” value [2] was 47% and the “Percent Control” value [3] was 83%. For the same compound, the “Percent Control” value [4] was 100%, the “Percent Control” value [5] was 45% and the “Percent Control” value [6] was 95%. For the same compound, the “Percent Control” value [7] was 100%, the “Percent Control” value [8] was 100% and the “Percent Control” value [9] was 90%. The “Percent Control” value [10] was 100%, the “Percent Control” value [11] was 100% and the “Percent Control” value [12] was 100%. The “Percent Control” value [13] was 100%, the “Percent Control” value [14] was 100% and the “Percent Control” value [15] was 100%. For the same compound, the “Percent Control” value [16] was 100%, the “Percent Control” value [17] was 100% and the “Percent Control” value [18] was 99%. The “Percent Control” value [19] was 21% and the “Percent Control” value [20] was 100%.
With Cc1cc(O)cc(C)c1/C=C/c1cncc(C(N)=O)c1 [GW435821X] the “Percent Control” value [1] was 99%, the “Percent Control” value [2] was 100% and the “Percent Control” value [3] was 81%. The “Percent Control” value [4] was 100%, the “Percent Control” value [5] was 95% and the “Percent Control” value [6] was 100%. For the same compound, the “Percent Control” value [7] was 45%, the “Percent Control” value [8] was 70% and the “Percent Control” value [9] was 75%. For the same compound, the “Percent Control” value [10] was 100%, the “Percent Control” value [11] was 95% and the “Percent Control” value [12] was 100%. For the same compound, the “Percent Control” value [13] was 100%, the “Percent Control” value [14] was 100% and the “Percent Control” value [15] was 100%. For the same compound, the “Percent Control” value [16] was 96%, the “Percent Control” value [17] was 100% and the “Percent Control” value [18] was 55%. For the same compound, the “Percent Control” value [19] was 38% and the “Percent Control” value [20] was 100%.
COc1ccc2cc(-c3c(-c4ccncc4)nc(-c4ccc(S(C)(=O)=O)cc4C)n3C)ccc2c1 [SB-633825] was tested, and the “Percent Control” value [1] was 93%, the “Percent Control” value [2] was 96% and the “Percent Control” value [3] was 95%. For the same compound, the “Percent Control” value [4] was 100%, the “Percent Control” value [5] was 92% and the “Percent Control” value [6] was 54%. The “Percent Control” value [7] was 76%, the “Percent Control” value [8] was 78% and the “Percent Control” value [9] was 59%. The “Percent Control” value [10] was 100%, the “Percent Control” value [11] was 70% and the “Percent Control” value [12] was 81%. The “Percent Control” value [13] was 63%, the “Percent Control” value [14] was 100% and the “Percent Control” value [15] was 94%. For the same compound, the “Percent Control” value [16] was 100%, the “Percent Control” value [17] was 100% and the “Percent Control” value [18] was 94%. The “Percent Control” value [19] was 72% and the “Percent Control” value [20] was 77%.
COc1cc(C=NNc2ncnc3c2cnn3-c2ccccc2)ccc1O [GW513184X] was tested, and the “Percent Control” value [1] was 63%, the “Percent Control” value [2] was 27% and the “Percent Control” value [3] was 72%. For the same compound, the “Percent Control” value [4] was 100%, the “Percent Control” value [5] was 34% and the “Percent Control” value [6] was 97%. The “Percent Control” value [7] was 100%, the “Percent Control” value [8] was 90% and the “Percent Control” value [9] was 100%. For the same compound, the “Percent Control” value [10] was 49%, the “Percent Control” value [11] was 100% and the “Percent Control” value [12] was 100%. The “Percent Control” value [13] was 100%, the “Percent Control” value [14] was 28% and the “Percent Control” value [15] was 84%. The “Percent Control” value [16] was 7.7%, the “Percent Control” value [17] was 87% and the “Percent Control” value [18] was 100%. For the same compound, the “Percent Control” value [19] was 78% and the “Percent Control” value [20] was 43%.
With CC1=C(C(=O)Nc2ccc3[nH]ncc3c2)C(c2ccc3ccccc3c2)CC(=O)N1 (centres unmarked) [GSK270822A] the “Percent Control” value [1] was 100%, the “Percent Control” value [2] was 80% and the “Percent Control” value [3] was 98%. For the same compound, the “Percent Control” value [4] was 100%, the “Percent Control” value [5] was 89% and the “Percent Control” value [6] was 100%. The “Percent Control” value [7] was 61%, the “Percent Control” value [8] was 83% and the “Percent Control” value [9] was 90%. For the same compound, the “Percent Control” value [10] was 100%, the “Percent Control” value [11] was 78% and the “Percent Control” value [12] was 38%. The “Percent Control” value [13] was 17%, the “Percent Control” value [14] was 100% and the “Percent Control” value [15] was 100%. For the same compound, the “Percent Control” value [16] was 100%, the “Percent Control” value [17] was 100% and the “Percent Control” value [18] was 96%. The “Percent Control” value [19] was 68% and the “Percent Control” value [20] was 87%.
With CC(C)COC(=O)c1ccc2c(c1)/C(=C/Nc1ccc(S(N)(=O)=O)cc1)C(=O)N2 [GW416981X] the “Percent Control” value [1] was 42%, the “Percent Control” value [2] was 11% and the “Percent Control” value [3] was 18%. For the same compound, the “Percent Control” value [4] was 45%, the “Percent Control” value [5] was 42% and the “Percent Control” value [6] was 100%. For the same compound, the “Percent Control” value [7] was 100%, the “Percent Control” value [8] was 98% and the “Percent Control” value [9] was 40%. For the same compound, the “Percent Control” value [10] was 96%, the “Percent Control” value [11] was 86% and the “Percent Control” value [12] was 100%. For the same compound, the “Percent Control” value [13] was 100%, the “Percent Control” value [14] was 43% and the “Percent Control” value [15] was 100%. The “Percent Control” value [16] was 45%, the “Percent Control” value [17] was 71% and the “Percent Control” value [18] was 18%. The “Percent Control” value [19] was 100% and the “Percent Control” value [20] was 88%.
With Cl.O=C(Nc1ccc(Oc2ccc3[nH]c(NC(=O)c4ccco4)nc3c2)cc1)Nc1cc(C(F)(F)F)ccc1F [GW683134A] the “Percent Control” value [1] was 0.6%, the “Percent Control” value [2] was 8.4% and the “Percent Control” value [3] was 5.6%. For the same compound, the “Percent Control” value [4] was 92%, the “Percent Control” value [5] was 1.3% and the “Percent Control” value [6] was 1.5%. The “Percent Control” value [7] was 40%, the “Percent Control” value [8] was 71% and the “Percent Control” value [9] was 100%. The “Percent Control” value [10] was 90%, the “Percent Control” value [11] was 100% and the “Percent Control” value [12] was 100%. The “Percent Control” value [13] was 100%, the “Percent Control” value [14] was 100% and the “Percent Control” value [15] was 100%. For the same compound, the “Percent Control” value [16] was 100%, the “Percent Control” value [17] was 88% and the “Percent Control” value [18] was 100%. For the same compound, the “Percent Control” value [19] was 41% and the “Percent Control” value [20] was 100%.
